SW480 rereplic = DNA re-replication induction in SW480 cells; SW480 DNA re-replication, Hoechst DNA content imaging, 48 h; Potency, µM (series often up to 46.1 µM), for the others: at the top dose re-replication activation, actives largely listed as activators; actives 1.8% (n = 340,000); AID 624297; also: potency is read from the fitted curve at half-maximal effect; % of control where 0% means no effect; nearly all actives have a fitted effect of over 55% in size
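DNA re-replication was detected as more nuclei of elevated Hoechst intensity after 48 hr exposure to compound (23 nL pinned per well of 250 cells).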
Vif-A3F inh = blocks the Vif interaction with APOBEC3F; HeLa A3F-eYFP + Vif (tagged APOBEC3F with the HIV-1 protein that degrades it), YFP fluorescence increase; Potency, µM (top dose mostly 46.1 µM), for the others: top-dose activity, negative = active; actives 0.2% (n = 390,000); AID 602313; also: potency is read from the fitted curve at half-maximal effect; % of control where 0% means no effect; nearly all actives have a fitted effect of over 65% in size
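HeLa cells stably expressing Vif plus C-terminally eYFP-tagged A3F were seeded, incubated overnight at 37 deg C, dosed with compound, incubated overnight again at 37 deg C. Yellow fluorescence (Ex 488/Em 500-530) reported blocked Vif-mediated A3F-eYFP degradation.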
MCF10A rereplic = DNA re-replication induction in MCF 10a cells. MCF 10A DNA re-replication, Hoechst nuclear intensity, 48 h. Potency, µM (doses to about 46.1 µM), for inactives: at the top dose activity, positive = re-replication, hits mostly activators. AID 624296. actives 2.9% (n = 350,000); also: potency is read from the fitted curve at half-maximal effect; % of control where 0% means no effect; nearly all actives have a fitted effect of over 50% in size
Vif-APOBEC3G blk = Vif-A3G binding inhibition; HeLa A3G-eYFP + Vif (tagged APOBEC3G with the HIV-1 protein that degrades it), YFP fluorescence, overnight; Potency, µM (doses to about 46.1 µM), without a hit: at the highest dose activity, negative = active, hits mostly inhibitors; AID 602310; actives 0.076% (n = 410,000); Q9HC16; also: potency is read from the fitted curve at half-maximal effect; % is scaled to controls: 0 for no effect and ±100 for the full control effect; nearly all actives have a fitted effect of over 60% in size
Target sequence (Q9HC16 whole entry, looked up): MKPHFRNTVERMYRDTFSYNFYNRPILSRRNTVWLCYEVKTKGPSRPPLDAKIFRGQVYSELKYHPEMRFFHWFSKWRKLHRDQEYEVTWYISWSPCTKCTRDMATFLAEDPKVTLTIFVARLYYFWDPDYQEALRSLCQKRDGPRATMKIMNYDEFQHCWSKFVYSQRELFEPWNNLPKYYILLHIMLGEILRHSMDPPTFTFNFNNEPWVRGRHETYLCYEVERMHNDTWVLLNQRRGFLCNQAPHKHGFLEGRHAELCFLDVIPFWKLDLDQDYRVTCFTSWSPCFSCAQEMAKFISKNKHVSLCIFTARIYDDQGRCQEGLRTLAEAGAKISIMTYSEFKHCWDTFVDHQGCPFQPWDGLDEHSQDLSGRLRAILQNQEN
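HeLa cells stably expressing Vif and C-terminally eYFP-tagged A3G, seeded overnight at 37 deg C, then exposed to compound by pintool overnight at 37 deg C. Rise in yellow fluorescence (Ex 488/Em 500-530, Acumen) marks blocked Vif-driven A3G degradation.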
IL1B secr inh = inhibitors of inflammasome signaling (IL-1 beta secretion). AID 743279. THP-1 LPS/ATP IL-1B secretion, AlphaLISA, 16 h; stronger effect = lower value. activity change, % at 57.5 µM. actives 4.7% (n = 360,000); in the data active = activity change below about -50%; inconclusive = mostly about -30% to -49%; also: % is scaled to controls: 0 for no effect and ±100 for the full control effect
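THP-1 cells pretreated 1 hr with compounds (up to 57.5 uM final), then stimulated with LPS (250 ng/mL final) plus ATP (1.25 mM final); secreted IL-1B measured by AlphaLISA after 16 hr, decreased signal indicating inhibition.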
Giardia kill = Giardia lamblia killing. Giardia lamblia trophozoite viability. actives 0.15% (n = 340,000). activity change, % at 7.66 µM, hits read low; in the data active = activity change below about -80%; inconclusive = between about -30% and that limit;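 also: parasites exposed to compound for two days anaerobically before the ATP read; % is scaled to controls: 0 for no effect and ±100 for the full control effect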
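Compounds were tested on trophozoites seeded at 100 cells/well and held 48 hrs at 37 deg C anaerobically. An ATP-based luminescent kit measured the remaining live cells.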
* marks the source's active call; other numbers are inactive results; ? = inconclusive; . = no result given; [ ] = another dose, or the depositor's remark. Rows were chosen to be rich in hits. Some 6.9% of all compounds tested hit in one or more screens of this group. Unless noted, calls follow the shape of the dose curve; as a rule, active = well fitted curve in the direction sought with a large enough effect; inconclusive = small, poorly fitted or top-dose-only effect, or another doubt; inactive = no such curve, though single readings can be large; an effect the other way counts as inactive or inconclusive.

SMILES	SW480 rereplic	Vif-A3F inh	MCF10A rereplic	Vif-APOBEC3G blk	IL1B secr inh	Giardia kill
Cc1cc(=O)n2[nH]c(NCc3ccc(F)cc3)nc2n1	.	-13.0%	.	-2.8%	.	.
Cc1cc2cc(C(=O)N3CCc4c([nH]c5ccccc45)C3c3ccccn3)ccc2o1 (configuration not stated)	?	4.0%	14.4%	-2.3%	-24.7	2.6
COc1ccc(NC(=O)c2c(C)oc3ccc(O)c(CN4CCCCCC4)c23)cc1Cl	.	1.9%	.	1.1%	.	.
O=C(/C=C/c1ccccc1)NC(NC(=S)Nc1cc(Cl)ccc1Cl)C(Cl)(Cl)Cl (configuration not stated)	-5.7%	0.0%	0.2%	0.9%	-65.8*	-2.7
Cc1ccc(NC(=O)N2CCC(n3c(C)nc4cccnc43)CC2)c(Cl)c1	.	1.7%	.	-4.2%	.	.
O=C(Nc1ncc([N+](=O)[O-])s1)c1cccc([N+](=O)[O-])c1	1.5%	-0.5%	1.1%	-1.8%	0.0	-92.8*
O=C(NCc1ccc(F)cc1)c1cc(C2CCCCN2C(=O)OCCF)on1 (configuration not stated)	.	.	.	-2.6%	-2.8	.
CCn1c(=O)n(-c2ccc(C)c(F)c2)c(=O)c2sc3ccccc3c21	.	0.7%	.	2.8%	.	.
CCOc1ccc(NC(=O)N2CC3CCCN3c3ccccc32)cc1 (configuration not stated)	.	-0.1%	.	-17.0%	.	.
COc1ccc(C(=O)Nc2ccc(C(=O)Nc3nccs3)cc2)cc1[N+](=O)[O-]	10.3µM*	0.7%	-3.2%	-0.7%	-0.9	-11.9
O=C(c1ccc2ncsc2c1)N1CCN(c2cccc(C(F)(F)F)c2)CC1	?	-2.1%	13µM*	?	17.5	-16.9
O=C(Nc1ccc(N2CCN(C(=O)c3ccco3)CC2)c(Cl)c1)c1cc2ccccc2o1	?	-3.5%	9.2µM*	-11.3%	-105.0*	-19.3
O=C(c1ccccc1)c1sc(N2CCCCCC2)nc1-c1ccccc1	29.1%	10.0%	?	-2.5%	-16.8	-1.6
COc1ccc(C(=O)Nc2ccc(S(=O)(=O)NC(C)(C)C)cc2)cc1[N+](=O)[O-]	9.4%	-1.9%	0.13µM*	-2.0%	-26.4	8.7
Cc1ccccc1CN1C(=O)C(O)(CC(=O)c2cccc(Br)c2)c2ccccc21 (configuration not stated)	.	-21.1%	.	-7.2%	.	.
COc1ccccc1CNS(=O)(=O)CCNCCc1ccccc1	5.1%	-0.7%	20.6µM*	5.5%	13.5	1.3
CC(C)Cc1ccc(S(=O)(=O)Nc2cccnc2)cc1	4.61µM*	-6.2%	14.5%	-0.2%	55.0	-13.9
CCN(CC)c1ccc(NC(=O)c2ccccc2Br)cc1S(=O)(=O)Nc1ccccc1OC	0.1%	-0.8%	10.4%	-3.6%	-60.5*	24.0
COc1ccc2[nH]c3c(c2c1)CCN1C(=O)C(CC(=O)NCCC2=CCCCC2)C[C@H](C(=O)N(C(C)C)C(C)C)[C@@]31C (some centres not stated)	?	-19.3%	-32.3%	-10.0%	-58.9*	17.6
Cc1cccc(-n2c(N)c(C(=O)NCCN3CCOCC3)c3nc4ccccc4nc32)c1	?	.	20.6µM*	1.0%	-64.2*	-5.9
Cn1c(CNc2ccc(Cl)cc2)nnc1SCc1ccccc1	5.5%	3.6%	6.0%	-2.1%	?	-11.7
COC(=O)c1cc2c(=O)n3ccccc3nc2n(Cc2cccnc2)c1=N	?	-1.0%	?	-3.5%	23.9	-7.4
COCCOC(=O)c1c(N)n(CCCN2CCOCC2)c2nc3ccccc3nc12	-4.6%	7.7%	-7.9%	0.8%	8.0	2.3
Cc1cccc(N2CCN(C(=O)C3CCN(S(=O)(=O)c4ccc5c(c4)oc(=O)n5C)CC3)CC2)c1C	.	-1.8%	.	3.7%	.	.
Cc1ccc(NC(=O)c2ccc3snnc3c2)cc1Cl	.	0.3%	.	-2.5%	.	.
SMILES	SW480 rereplic	Vif-A3F inh	MCF10A rereplic	Vif-APOBEC3G blk	IL1B secr inh	Giardia kill
Cc1ccc2c(C(=O)CNc3nccs3)c[nH]c2c1	.	.	.	2.3%	.	.
COc1ccc(-c2noc(-c3ccc(NCc4ccccc4OC)c([N+](=O)[O-])c3)n2)cc1	.	2.8%	.	2.6%	.	.
N[C@@H]1C(O)OC(CO)C(O)C1O (some centres not stated)	0.7%	.	-4.7%	.	.	.
N#Cc1c(N)n(-c2ccc(C(=O)O)cc2)c2nc3ccccc3nc12	?	?	18.4µM*	-14.2%	-8.6	9.2
COc1ccc2sc(N(CCCN(C)C)C(=O)c3ccc(C(=O)c4ccccc4)cc3)nc2c1	-18.3%	1.7%	?	0.6%	-88.2*	26.9
O=C(Nc1cc(=O)[nH]c(=O)[nH]1)c1cc(Cl)ccc1Cl	20.6µM*	-12.1%	?	?	59.1	0.8
CC(C)c1ccc(-c2noc(SCC(=O)N3CCCCC3C)n2)cc1 (configuration not stated)	.	1.8%	.	1.2%	.	.
CCOC(=O)C1=C(CSCC(=O)OC)NC(=O)NC1c1cc(C)ccc1C (configuration not stated)	-11.3%	0.0%	-6.7%	-0.1%	-14.9	-3.7
CCOc1ccccc1NC(=O)c1ccc2c(c1)CCCN2S(C)(=O)=O	.	0.5%	.	0.0%	.	.
COC(=O)C1=C(C)N(Cc2ccc(C)cc2)C(=O)/C1=C\c1ccc(O)c(OC)c1	1.2%	-17.1%	?	?	-60.4*	2.2
O=C1OC(/C(=C\Nc2ccc(F)cc2F)[N+](=O)[O-])c2ccccc21 (configuration not stated)	10.1%	?	16.3%	-9.0%	-97.5*	25.0
Cc1ccc(Sc2ccc([N+](=O)[O-])cc2[N+](=O)[O-])nc1	?	4.4%	?	-1.6%	-187.5*	-19.0
Cc1c(Cl)cccc1NC(=S)NCc1ccc(Cl)cc1	-5.7%	0.0%	?	-0.7%	-21.6	7.3
Nc1ccc2c(c1)[nH]c(=O)c1ccccc12	-0.3%	-29.6%	5.5%	1.1%	-74.7*	9.6
Cc1ccc(NC(=O)c2cnn(-c3ccccc3)c2C)c(C)c1	-9.9%	7.6%	2.7%	-0.5%	-66.7*	11.2
CCc1ccccc1NC(=O)Cn1nnc(C(=O)NCc2cccs2)c1N	3.26µM*	-6.6%	?	?	27.6	-6.1
CCOC(=O)c1sc(=S)n(-c2ccc(OC)cc2)c1C	-2.8%	3.9%	?	0.0%	.	6.0
CN1CCN(c2nc(-c3ccccc3)nc(-c3ccccc3)c2C#N)CC1	1.0%	-0.5%	?	-1.5%	-96.1*	-13.3
C=CCOc1ccc(C2NC(=O)c3ccccc3O2)cc1 (configuration not stated)	-2.9%[9.22 µM]	-2.6%	9.1%	-0.7%	-14.7	1.0
COc1ccc(-c2cc(-c3nnc(COC(=O)C4CC4)o3)c3ccccc3n2)cc1OC	20.6µM*	-6.6%	?	-7.9%	9.8	0.1
CCOC(=O)c1c(CSc2ccccc2)n(C)c2cc(Br)c(OCC(O)CNC(CO)(CO)CO)cc12 (configuration not stated)	?	6.9%	20.6µM*	-29.6%	-100.5*	6.4
S=C(NCc1ccccc1)N1CCN(c2cccc(Cl)c2)CC1	2.0%	-3.7%	21.8%	2.2%	-71.7*	-1.1
